According to PubChem BioAssay (NCI):
Compounds without any hit were thinned out: in the full panel of roughly 83,000, 20% have a hit.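 The endpoint reported here, percent growth, reads 100 for growth as untreated, 0 for no net growth and -100 for all cells dead.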 The source made the active and inactive calls. How the source made its calls: active means growth percent below 10; inactive means the rest.

Legend:
Test in all cases: NCI-60 one-dose screen, 48 h (100 = growth as untreated, 0 = no growth, -100 = all killed)
Settings in all cases: 10 µM
[1] = test system: SR leukemia
[2] = test system: RPMI-8226 leukemia
[3] = test system: OVCAR-8 ovarian
[4] = test system: OVCAR-5 ovarian
[5] = test system: SK-OV-3 ovarian
[6] = test system: IGROV1 ovarian
[7] = test system: OVCAR-3 ovarian
[8] = test system: HS 578T breast
[9] = test system: NCI/ADR-RES ovarian
[10] = test system: OVCAR-4 ovarian

Measured: growth

COc1cc(-c2nc3ccccc3o2)cc(CN2CCCCC2)c1O
inactive: [1] 31.7% | [2] 45.1% | [3] 71.1% | [4] 110% | [5] 118% | [6] 82.1% | [7] 59% | [8] 60.3% | [9] 79.7%

COc1ccc(C2CC(c3cccs3)=NN2c2ccc(S(N)(=O)=O)cc2)cc1 (centres undefined)
inactive: [1] 83% | [2] 61.2% | [3] 84.4% | [4] 95.4% | [10] 107% | [5] 88.5% | [7] 92.5% | [8] 97.4% | [9] 77.4%

O=C(COc1cccc(/C=C2\CSc3ccc(Cl)cc3C2=O)c1)c1ccc(Cl)cc1
active: [1] -3.18% | [2] -25.1%
inactive: [3] 66.9% | [4] 86.7% | [10] 75% | [5] 86.2% | [7] 90.3% | [8] 93% | [9] 72.8%

COc1ccc(C(=O)COc2cccc(/C=C3\Cc4ccccc4C3=O)c2)cc1
inactive: [1] 56.7% | [2] 57.9% | [3] 91.7% | [4] 88.5% | [10] 76.8% | [5] 95.8% | [7] 97.2% | [8] 86.9% | [9] 74.4%

CCOC(=O)/C(=C(\C)N)C1CC(=O)NC1=O (centres undefined)
inactive: [1] 102% | [2] 101% | [3] 99.7% | [4] 102% | [5] 107% | [6] 118% | [7] 109% | [8] 97.5% | [9] 92.8%

O=C(CCn1cnc2c(cc(-c3ccccc3)n2-c2ccccc2)c1=O)Nc1ccc(F)cc1
inactive: [1] 72.3% | [2] 79.3% | [3] 54% | [4] 85.8% | [5] 64.6% | [6] 81.3% | [7] 76.7% | [8] 63.1% | [9] 55.1%

COc1cc2c(cc1NC(=O)C(Cl)Cl)-c1ccc(NC(=O)C(Cl)Cl)cc1C2
inactive: [1] 86.4% | [4] 10.2% | [5] 56.3% | [6] 43.1% | [8] 13.6%
active: [2] 1.01% | [3] -22.8% | [7] -44.6% | [9] -39.2%

c1ccc(CCCCc2ccc3ccccc3n2)cc1
inactive: [1] 99.7% | [2] 103% | [3] 101% | [4] 97.9% | [10] 111% | [6] 100% | [8] 98.7% | [9] 102%

O=C1CC(SC(=S)C2CCCC2=O)C(=O)N1 (centres undefined)
inactive: [1] 89.9% | [2] 100% | [3] 96.3% | [4] 109% | [10] 106% | [5] 105% | [7] 109% | [8] 104% | [9] 104%

COc1cccc2ccc(CC(O)(c3ccccc3)c3ccccc3)nc12
inactive: [1] 82.3% | [2] 90.7% | [3] 91.5% | [4] 115% | [10] 51.2% | [5] 93.3% | [7] 80.3% | [8] 103% | [9] 94.4%

CC(C1=C(CN(C(=O)Cc2cn(-c3ccccc3)nc2-c2ccc(Cl)cc2)C(C)C)Cc2ccccc21)c1ccccn1 (centres undefined)
inactive: [1] 37.4% | [2] 36.5% | [3] 81.7% | [4] 85% | [10] 54.8% | [5] 65.4% | [7] 62.4% | [8] 80.7% | [9] 61.1%

CCN(CC)CCN1c2nc3ccccc3cc2Sc2cc3ccccc3nc21
inactive: [4] 13.6% | [10] 15.8% | [5] 46% | [7] 27.1% | [8] 12.4%
active: [1] -53% | [2] -15.9% | [3] 7.3% | [9] 4.85%

O=C1c2c(c(=O)[nH]c3ccccc23)CCN1Cc1ccccc1
inactive: [1] 115% | [2] 91.9% | [3] 96.4% | [4] 92.9% | [10] 155% | [5] 98.1% | [7] 121% | [8] 119% | [9] 98.6%

Clc1ccc(C2=NN=C3C(Cc4ccccc4)=Nc4ccccc4N3C2)cc1
inactive: [1] 25.4% | [2] 49.4% | [3] 75.5% | [4] 90% | [5] 112% | [6] 83.8% | [7] 65.8% | [8] 90.1% | [9] 74.4%

COc1ccc(Cl)cc1Nc1nc(C(F)(F)F)ccc1C(=O)N/N=C/c1cc(OC)c(OC)c(OC)c1
inactive: [1] 14.1% | [2] 23% | [3] 53.2% | [4] 62.4% | [10] 23.7% | [5] 34.9% | [7] 10.2%
active: [8] -11.3% | [9] 0.977%
